USP28 block – human USP28 deubiquitinase inhibition; Q96RU2; purified USP28, Ub-rhodamine cleavage fluorescence, 30 min; inhibition, % at 25 µM; 47,000 tested, 3% active; AID 1645857
USP30 inh – inhibitors of human USP30 deubiquitinase; inhibition, % at 25 µM; purified USP30, Ub-rhodamine cleavage fluorescence; 47,000 tested, 5.3% active; Q70CQ3; AID 1645860
USP8 block – blocks human USP8 ubiquitin-rhodamine cleavage; P40818; purified USP8, Ub-rhodamine cleavage fluorescence, 30 min; inhibition, % at 20 µM; 47,000 tested, 4.2% active; AID 1645853
USP17 block – inhibitors of human USP17 deubiquitinase; purified USP17, Ub-rhodamine cleavage fluorescence, 3 h; inhibition, % at 50 µM; 47,000 tested, 6.5% active
Numbers without * were called inactive. Hits are enriched below; roughly 13% of the tested compounds scored in any of these assays. Rule as the data show it: active = inhibition above about 30%; inactive = the rest.

For O=c1c2cc(Br)ccc2[nH]c(=S)n1Cc1cccnc1 the results were USP28 block 11, USP30 inh 13 and USP8 block 88*.
`COc1cnc(CSc2ccccc2)cc1OCC(=O)Nc1ccccc1` gave USP28 block -4, USP30 inh -7, USP8 block -11 and USP17 block -1.
For Cc1ccccc1C1CC(=O)Nc2c1c(C)nn2-c1ccc2nnc(C)n2n1 (stereo unspecified) the results were USP28 block 18, USP30 inh 29, USP8 block 2 and USP17 block 11.
`Cc1ccc2ccc3c(c2n1)OC(N)=C(C#N)C3c1ccncc1` (stereo unspecified) gave USP28 block -20, USP30 inh -8, USP8 block 66* and USP17 block 6.
O=C(Cn1nnc2ccccc21)Nc1nc(-c2ccc3c(c2)CCN3C(=O)c2ccccc2F)cs1 was read as USP28 block 10, USP30 inh 11, USP8 block 77* and USP17 block 54*.
`COc1ccccc1CNC(=O)Cn1c(C)nc2onc(C)c2c1=O` gave USP28 block 13, USP30 inh 35*, USP8 block 1 and USP17 block 16.
Screening CN(CC(=O)Nc1nc(-c2ccc3c(c2)CCN3C(=O)C2CC2)cs1)C1CCCCC1 returned USP28 block -10, USP30 inh -28, USP8 block 3 and USP17 block -1.
`COc1ccc(CC(=O)Nc2cccc(-c3cn4cccnc4n3)c2)cc1` gave USP28 block 15, USP30 inh -286, USP8 block -4 and USP17 block 31*.
For O=C(COC(=O)c1cc2ccccc2cc1O)Nc1ccc(Cl)cn1 the results were USP28 block 0, USP30 inh -71, USP8 block 37* and USP17 block -2.
Screening Cc1cc(CC2COCCN(C(=O)c3ccc4nc[nH]c4c3)C2)ncn1 (stereo unspecified) returned USP28 block -9, USP30 inh -19, USP8 block -6 and USP17 block -13.
Cc1cc(C(=O)N2CC[C@@H]3CN(Cc4ccc(Cl)cc4)S(=O)(=O)[C@@H]3CC2)no1 was read as USP28 block -9, USP30 inh -29, USP8 block -13 and USP17 block -18.
Screening O=c1cc(CNc2ccc(Br)cc2)nc2sccn12 returned USP28 block 2, USP30 inh -3, USP8 block -2 and USP17 block 1.
Screening CC(Nc1ccccc1)c1nc2scc(-c3ccccc3)c2c(=O)[nH]1 (stereo unspecified) returned USP28 block -7, USP30 inh 1, USP8 block 0 and USP17 block 15.
Cc1c(Cl)cccc1Nc1nc2c(S(=O)(=O)c3ccccc3)nnn2c2ccc(Cl)cc12 was read as USP8 block 10 and USP17 block 57*.
`COc1ccc(O)c(C(=O)OCc2cc(=O)oc3ccc4ccccc4c23)c1` gave USP28 block -13, USP30 inh -192, USP8 block 37* and USP17 block 51*.
`Cc1ccccc1C(=O)Nc1ccc2cn(C)nc2c1` gave USP28 block 22, USP30 inh 8, USP8 block 5 and USP17 block 1.
COc1ccc(OC)c(CCNC(=O)c2ccc(CSc3nc4ccncc4[nH]3)cc2)c1 was read as USP28 block 3, USP30 inh -4, USP8 block -27 and USP17 block -18.
Cc1ccc(Cn2c(C(=O)O)c(CNCCC3=CCCCC3)c3ccccc32)cc1 was read as USP28 block 39*, USP30 inh 16, USP8 block 21 and USP17 block 24.
Screening COC(=O)c1ccc(CSc2nc(-c3ccc(OC)cc3)nc3c2c(=O)n(C)c(=O)n3C)o1 returned USP28 block 6, USP30 inh 4, USP8 block 0 and USP17 block 15.
CCc1nc(SCC(=O)NCCc2ccc(OC)c(OC)c2)c2oc3ccccc3c2n1 was read as USP28 block 8, USP30 inh 21, USP8 block 3 and USP17 block -7.
For O=C(CN1C(=O)CC(c2ccc(F)cc2)=Nc2ccccc21)Nc1ccccc1 the results were USP28 block 27, USP30 inh 21, USP8 block 6 and USP17 block 38*.
For Cc1ccc(Cn2nc(C)cc2C(=O)Nc2cccc(C(F)(F)F)c2)cc1 the results were USP28 block 11, USP30 inh 27, USP8 block 21 and USP17 block 24.
For O=C(Cc1nc(-c2ccccc2)n[nH]1)Nc1ccc(F)cc1F the results were USP28 block -6, USP30 inh -21, USP8 block -1 and USP17 block -19.

Assay outcomes: PubChem BioAssay, Buhrlage Lab, Dana-Farber Cancer Institute and Novartis Institutes for BioMedical Research (Cambridge, Mass)
